# Among all 310,000 compounds or so, about 14,000 (4.5%) showed an effect of 50% or more. The effect is printed as a negative number. The full list was thinned out, with strong results kept by preference.
# Molecular target: human ether-à-go-go-related gene (hERG) potassium channel (human, UniProt Q12809)
# Test: primary screen, population patch clamp on CHO cells stably expressing hERG; higher = less effect of the substance
# 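Note: peak tail current of the secondary pulse compared with the same well before compound.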
# Sequence of human ether-à-go-go-related gene (hERG) potassium channel (Q12809 whole entry, looked up): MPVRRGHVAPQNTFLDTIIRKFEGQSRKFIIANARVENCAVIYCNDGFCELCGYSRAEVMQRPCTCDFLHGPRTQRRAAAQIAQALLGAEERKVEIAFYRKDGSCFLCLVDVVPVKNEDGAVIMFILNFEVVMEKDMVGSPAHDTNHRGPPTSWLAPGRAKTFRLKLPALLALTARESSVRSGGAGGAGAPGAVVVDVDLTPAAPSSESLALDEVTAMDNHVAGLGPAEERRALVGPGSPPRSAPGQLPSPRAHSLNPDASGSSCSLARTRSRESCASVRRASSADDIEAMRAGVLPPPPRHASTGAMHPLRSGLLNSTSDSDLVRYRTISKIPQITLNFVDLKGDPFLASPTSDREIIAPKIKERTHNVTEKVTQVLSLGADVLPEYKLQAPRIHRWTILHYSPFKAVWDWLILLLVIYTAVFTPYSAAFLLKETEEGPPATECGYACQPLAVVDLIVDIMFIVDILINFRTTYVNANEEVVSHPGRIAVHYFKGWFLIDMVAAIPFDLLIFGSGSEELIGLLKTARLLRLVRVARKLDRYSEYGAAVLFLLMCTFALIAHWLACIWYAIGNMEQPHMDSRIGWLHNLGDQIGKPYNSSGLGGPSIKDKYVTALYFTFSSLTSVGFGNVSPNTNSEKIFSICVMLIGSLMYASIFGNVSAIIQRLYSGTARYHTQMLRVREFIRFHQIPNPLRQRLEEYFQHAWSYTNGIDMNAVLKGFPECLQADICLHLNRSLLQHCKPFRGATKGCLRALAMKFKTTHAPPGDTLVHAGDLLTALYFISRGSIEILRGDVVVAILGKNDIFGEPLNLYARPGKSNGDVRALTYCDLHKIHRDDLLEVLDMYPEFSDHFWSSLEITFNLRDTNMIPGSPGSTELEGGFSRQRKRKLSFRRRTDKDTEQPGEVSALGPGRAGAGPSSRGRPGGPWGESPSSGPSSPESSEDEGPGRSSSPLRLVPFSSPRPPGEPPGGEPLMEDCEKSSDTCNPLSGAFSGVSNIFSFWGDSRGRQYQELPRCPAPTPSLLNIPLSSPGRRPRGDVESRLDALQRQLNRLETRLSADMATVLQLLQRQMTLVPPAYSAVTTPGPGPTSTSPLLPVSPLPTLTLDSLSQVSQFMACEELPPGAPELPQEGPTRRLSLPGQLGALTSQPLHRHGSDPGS
row,Structure (SMILES),"hERG current change (%, negative = inhibition) at 10uM"
1,COc1ccc(CCN(C)C2CCCN(S(=O)(=O)C(C)C)C2)cc1OC (centres unmarked),-20.2%
2,O=C(Nc1nc2ccccc2[nH]1)c1ccc(F)c(S(=O)(=O)N2CCOCC2)c1,-50.3%
3,O=S(=O)(c1cc(Cl)ccc1Br)N1CCCCC1,-22.9%
4,COc1ccc(C(C(=O)NC2CCCCC2)N(C(=O)c2snc(C(N)=O)c2N)c2ccc(OC)cc2OC)cc1 (centres unmarked),9.37%
5,O=C(Nc1ccc(-n2cccn2)cc1)C1CCN(Cc2ccsc2)CC1,-81.1%
6,O=C(Nc1ccc(Cl)cc1)c1ccc(-n2cccn2)c([N+](=O)[O-])c1,4.78%
7,Cc1ccc(/C=C/C(=O)Nc2cc(S(=O)(=O)N3CCOCC3)ccc2N2CCOCC2)cc1,-43.2%
8,C=C(C)Cn1c(=O)c2c(nc3n2CC(C)CN3Cc2ccccc2)n(C)c1=O (centres unmarked),-65.6%
9,CSC1=N/C(=C\c2ccc3c(c2)OCO3)C(=O)S1,12.3%
10,COC(=O)C1=C[C@@H](C(=O)OC)[C@@H]2C3=C(C(=O)[C@]2(CC(C)C)NC(=O)c2ccccc2)[C@H](C)n2c(=O)n(-c4ccccc4)c(=O)n2[C@@H]3C1,-8.87%
11,Cc1cc(-c2ccccc2)nc2cc(C(=O)NCc3ccco3)nn12,-55.9%
12,O=C(Nc1cccc(C(F)(F)F)c1)c1cncs1,20%
13,C/C(=N\OCC(=O)NC12CC3CC(CC(C3)C1)C2)c1cc2ccccc2o1,5.38%
14,CCOc1ccc(S(=O)(=O)Nc2ccc(C(=O)N3CC(C)OC(C)C3)cc2)cc1 (centres unmarked),0.557%
15,COc1ccc(NC(=S)N2CCCC(c3nc4ccc(C)cc4[nH]3)C2)cc1 (centres unmarked),-10.5%
16,CCOC(=O)C1(Cc2cccc(OC)c2)CCN(Cc2cccc(O)c2)CC1,-54.7%
17,Cn1c(C(=O)NCc2cccnc2)cc2sc(Cl)cc21,-43.9%
18,CC(C)[C@H](NC(=O)N1c2ccccc2NC(=O)[C@@H]1C(C)C)C(=O)N[C@@H](Cc1c[nH]c2ccccc12)C(=O)O,3.11%
19,CCOC(=O)C1=C(COC(=O)C2CC(=O)N(c3ccc(C)cc3)C2)NC(=O)NC1C (centres unmarked),-7.55%
20,CCn1c(SCC(=O)Nc2ccc(N3CCOCC3)cc2)nnc1-c1ccc(OC)cc1,-14.8%
21,CCCn1c(=O)c(C(=O)NCc2ccccn2)c(O)c2ccccc21,-11.1%
22,O=C(Nc1c2c(nn1-c1cccc(Cl)c1)CS(=O)(=O)C2)c1ccco1,-37.9%
23,OCCCn1c(CCNc2nc(-c3ccc(F)cc3)cs2)nc2cc(C(F)(F)F)ccc21,-32.3%

row,Structure (SMILES),"hERG current change (%, negative = inhibition) at 10uM"
1,CCOC(=O)N1CCN(C(=O)C2CCCN(Cc3nc(-c4ccc(Cl)cc4)oc3C)C2)CC1 (centres unmarked),-70.9%
2,O=C(/C=C/c1ccc(F)cc1)Nc1cc(S(=O)(=O)N2CCOCC2)ccc1N1CCCC1,-70.9%
3,O=C(CN1N=C(c2ccccc2)CCC1=O)NCCCN1CCc2ccccc2C1,-49.6%
4,CCN(CC)CC#CCOC(c1ccccc1)c1ccccc1.Cl,-43.3%
5,CC1CCN(CCOc2cc(Cl)ccc2Cl)CC1,-33.8%
6,COc1cc2nc(SCc3ccc(F)cc3)n(Cc3cccs3)c(=N)c2cc1OC,0.564%
7,CN(C)CC1CCCCC1OC(=O)c1ccc(S(=O)(=O)N(C)c2ccccc2)cc1 (centres unmarked),17.8%
8,CN(Cc1ccc(OC(F)F)cc1)Cc1nc2c(Br)cc(Br)cc2c(=O)[nH]1,-5.29%
9,CCOC(=O)C1CCN(c2c(NCc3ccc(N(C)C)cc3)c(=O)c2=O)CC1,-5.97%
10,CCN(Cc1nc2ccccc2c(=O)[nH]1)Cc1nc2cc(OC)c(OC)cc2c(=O)[nH]1,14.9%
11,Cc1cccc(C)c1OCC(=O)N1CC2(C)CC1CC(C)(C)C2 (centres unmarked),-7.94%
12,Cc1cc(C)n2c(SCC(=O)NC3CCCCC3C)nnc2n1 (centres unmarked),29.5%
13,COc1cccc(CC2(CO)CCN(S(=O)(=O)c3ccc(OC)cc3OC)CC2)c1,-10.7%
14,COc1ccc(C(=O)Nc2cccc(NC(=O)c3cccs3)c2)cc1OC,8.5%
15,CSc1cccc(NC(C)C(=O)NCc2ccccc2)c1 (centres unmarked),2.74%
16,Cn1c(N)c(C(=O)COC(=O)c2nc(Cl)ccc2Cl)c(=O)n(C)c1=O,-11.2%
17,C=CCc1ccccc1OCC(O)CNC(C)C.Cl (centres unmarked),-33.3%
18,CC(=O)Nc1ccc(/C(C)=N/NC(=O)CN(c2ccccc2Br)S(C)(=O)=O)cc1,-4.13%
19,COc1ccc(OC)c(S(=O)(=O)Nc2c(NC3CCCCC3)c3ccccc3oc2=O)c1,-54.1%
20,CC(C)c1ccc(NC(=O)CSc2nc(=O)n(CCCN3CCOCC3)c3c2CCCC3)cc1,-39.7%
21,CCOC(=O)C1CCCN(Cc2ccc(OC)c(OCc3ccccc3)c2)C1 (centres unmarked),-46.1%
22,CNC(=O)c1ccccc1Nc1ccc(SC(F)F)cc1,-1.62%
23,Cc1ccc(-n2c(N)c(C(=O)NCc3cccnc3)sc2=S)cc1,23.5%

row,Structure (SMILES),"hERG current change (%, negative = inhibition) at 10uM"
1,Cc1cccc(Cn2c(SCCN3CCOCC3)nc3c2c(=O)n(C)c(=O)n3C)c1,-26.2%
2,CC1(C)CC(N2CCOCC2)=CC(=[N+]2CCOCC2)C1.[I-],8.01%
3,O=[N+]([O-])c1ccc(/C=N/N2CCN(Cc3ccccc3)CC2)cc1,-56.3%
4,CC(C)C(=O)N1CCN(c2ccccc2NC(=O)c2cccc(Cl)c2)CC1,-69.6%
5,O=C(CN(Cc1ccccc1)S(=O)(=O)c1ccc(Cl)cc1)NCC1CCCO1 (centres unmarked),-9.79%
6,CC(C)C(=O)c1cn(CC(=O)NCc2ccc3c(c2)OCO3)c2ccccc12,16%
7,CCOC(=O)C1CCCN(C(=O)CN(c2ccc(OC)cc2)S(=O)(=O)c2c(C)noc2C)C1 (centres unmarked),-4.08%
8,O=C(CCNS(=O)(=O)c1ccccc1F)N1CCN(C/C=C/c2ccccc2)CC1,-47.8%
9,O=C(c1ccc(F)cc1)N1CCCC(c2ccccc2)C1 (centres unmarked),15.8%
10,O=C(c1ccccc1)c1cc([N+](=O)[O-])ccc1N1CCCC1,-12%
11,CCOc1ccc(S(=O)(=O)N(C)CC(=O)NCc2ccccn2)cc1Cl,-27.8%
12,Cc1cc(=O)oc2cc(OCCc3ccccc3)ccc12,-0.326%
13,CC(OC(=O)Cn1cnc2c1c(=O)n(C)c(=O)n2C)C(=O)NC1CCCCC1C (centres unmarked),15.4%
14,COc1ccc(CN2CCC(n3nccc3NC(=O)c3cccc(F)c3)CC2)cc1O,-80.4%
15,COC(=O)CCCNC(=O)CC1C(=O)NCCN1Cc1ccoc1 (centres unmarked),22.1%
16,N#C/C(=C\N1CCN(Cc2ccc3c(c2)OCO3)CC1)c1nc2ccccc2s1,-52.8%
17,Nc1c(-c2ccccc2)cnn1-c1cccc(C(F)(F)F)c1,1.64%
18,Cn1ncc([N+](=O)[O-])c1C(=O)Nc1nc2ccccc2n1CCN1CCCCC1,-25.1%
19,O=c1oc(-c2ccc(Br)cc2)nc2ccccc12,17.8%
20,CCc1c(C)sc(NC(=O)c2cc(-c3ccc(O)cc3)on2)c1C#N,11.2%
21,CCCCc1ccc(NC(=O)C(=O)NCCN2CCN(C(=O)c3ccc([N+](=O)[O-])cc3)CC2)cc1,-22.4%
22,COc1ccc(-c2cc(=O)oc3c(C)c(OC(C)C(=O)NCc4ccccn4)ccc23)cc1 (centres unmarked),-9.16%
23,CCc1cccc2c(C(=O)COC(=O)c3ccccc3)c[nH]c12,11.7%

row,Structure (SMILES),"hERG current change (%, negative = inhibition) at 10uM"
1,COc1cc(OC)cc(-c2cc3nc(C)c(CCC(=O)Nc4nc(C)cs4)c(C)n3n2)c1,10%
2,Cc1nc(S/C(=C/c2ccc(-c3ccc(C(=O)O)cc3)o2)C(=O)O)n[nH]1,-11.4%
3,C=CCNc1nc(N2CCCC2)nc2ccccc12,-78.3%
4,CCC(=NCCO)c1c(O)n(-c2ccc(Cl)cc2)c(=O)[nH]c1=O,15.5%
5,O=C1NC(=O)/C(=C\c2ccccc2OCc2cccc([N+](=O)[O-])c2)N1,-5.66%
6,O=c1c(C=NCc2cccs2)c(O)n(C2CCCCC2)c(=O)n1C1CCCCC1,8.72%
7,CN(CC(=O)NCc1ccccc1)Cc1ccc(Cl)cc1,-22.9%
8,COc1ccc(CCNC(=O)C2CC(c3ccc([N+](=O)[O-])cc3)=NO2)cc1 (centres unmarked),-61.6%
9,O=C(NCCCN1CCOCC1)c1cc(-c2ccc(Br)cc2)nc2ccccc12,-39.7%
10,CC(Cl)C(=O)Nc1cc(C(F)(F)F)ccc1N1CCOCC1 (centres unmarked),2.38%
11,CCCCCNC(=O)c1ccc2c(c1)ncn2-c1ccc(OC)cc1,-64%
12,COC(=O)c1cc(-c2ccccc2)n(CCN)c1C.Cl,-3.56%
13,CCn1ccnc1CN1CCc2c([nH]c3ccccc23)C1C(C)(C)C (centres unmarked),-59.7%
14,Cc1sc2ncnc(N3CCC(C(=O)NCC(=O)Nc4ccc(F)c(F)c4)CC3)c2c1C,-67.2%
15,CC1(C)Oc2ccc3ccc(=O)oc3c2[C@@H](O)[C@H]1O,15.5%
16,CC1CCCN(C(=O)c2ccccc2OC2CCN(S(C)(=O)=O)CC2)C1 (centres unmarked),11.1%
17,O=C(OCc1csc(-c2ccccc2)n1)c1ccccc1O,29.6%
18,O=C(O)C(=O)O.O=C(c1ccccc1)c1ccc(OCCOCCN2CCN(Cc3ccccc3)CC2)cc1,-78.9%
19,O=C(c1ccncc1)N1CCN(S(=O)(=O)c2ccc(F)cc2)CC1,15.2%
20,CCOc1ccc(C(C)NC(=O)c2ccc3c(c2)NC(=O)C(C)S3)cc1OCC (centres unmarked),1.73%
21,CSc1ccccc1C(=O)N1CCC(CCC(=O)NCc2ccc(F)cc2)CC1,-12.4%
22,CC(C)CN1CCN(Cc2cnc(-c3ccc(Cl)cc3)nc2)CC1CCO (centres unmarked),-67.2%
23,O=C1CSC(c2ccccc2)N1CC(O)c1ccc([N+](=O)[O-])cc1 (centres unmarked),-12.1%

# — publication PMC4336329 (PLoS ONE, 2015)
